In all, about 5,500 compounds went through this assay and about 2,000 (36%) were called active. Roughly 18% stayed inconclusive and do not appear here. Rule as the data show it: active = normalized growth mostly below about 0.91 (no sharp cut-off); inconclusive = no clear call, values can overlap the other calls; inactive = mostly above about 0.92. Some of the results follow.
Test: chemical genetic growth profiling, strain panel (AID 1159580);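 also: tested at 20 µM; growth read once vehicle control cultures reached saturation at 30 °C; 1 = growth at the plate median or of vehicle wells; lower values mean less growth of the strain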
Settings: growth OD

Measured: normalized growth

CC(=O)OC1CCC2(C)C(CC(OC(C)=O)C3(C)C4=CC(=O)OC(c5ccoc5)C4(C)CCC23)C1(C)C (stereo unspecified)
inactive: S. cerevisiae deletion strains, locus YAL013W, strain DEP1, stronger effect = lower value 0.989 | S. cerevisiae deletion strains, locus YBR021W, strain FUR4, stronger effect = lower value 1.02 | S. cerevisiae deletion strains, locus YBR229C, strain ROT2, stronger effect = lower value 1 | S. cerevisiae deletion strains, locus YCL029C, strain bik1, stronger effect = lower value 0.995 | S. cerevisiae deletion strains, locus YDL035C, strain GPR1, stronger effect = lower value 0.972 | S. cerevisiae deletion strains, locus YDL074C, strain BRE1, stronger effect = lower value 0.791 | S. cerevisiae deletion strains, locus YDL101C, strain DUN1, stronger effect = lower value 0.995 | S. cerevisiae deletion strains, locus YDL134C, strain PPH21, stronger effect = lower value 0.989 | S. cerevisiae deletion strains, locus YDL185W, strain tfp1, stronger effect = lower value 0.963 | S. cerevisiae deletion strains, locus YDL192W, strain arf1, stronger effect = lower value 0.998 | S. cerevisiae deletion strains, locus YDR101C, strain arx1, stronger effect = lower value 1.01 | S. cerevisiae deletion strains, locus YDR150W, strain NUM1, stronger effect = lower value 0.98 | S. cerevisiae deletion strains, locus YDR162C, strain NBP2, stronger effect = lower value 1.01 | S. cerevisiae deletion strains, locus YDR318W, strain mcm21, stronger effect = lower value 0.992 | S. cerevisiae deletion strains, locus YDR388W, stronger effect = lower value 1 | S. cerevisiae deletion strains, locus YDR502C, strain sam2, stronger effect = lower value 1.01 | S. cerevisiae deletion strains, locus YEL061C, strain CIN8, stronger effect = lower value 1.01 | S. cerevisiae deletion strains, locus YER110C, stronger effect = lower value 1 | S. cerevisiae deletion strains, locus YER155C, strain BEM2, stronger effect = lower value 0.997 | S. cerevisiae deletion strains, locus YER167W, strain BCK2, stronger effect = lower value 0.994 | S. cerevisiae deletion strains, locus YGL078C, strain dbp3, stronger effect = lower value 0.993 | S. cerevisiae deletion strains, locus YGL086W, strain mad1, stronger effect = lower value 0.969 | S. cerevisiae deletion strains, locus YGL248W, strain PDE1, stronger effect = lower value 1.01 | S. cerevisiae deletion strains, locus YGR078C, strain PAC10, stronger effect = lower value 0.948 | S. cerevisiae deletion strains, locus YGR135W, strain pre9, stronger effect = lower value 1.04 | S. cerevisiae deletion strains, locus YGR229C, strain SMI1, stronger effect = lower value 0.986 | S. cerevisiae deletion strains, locus YGR252W, strain gcn5, stronger effect = lower value 0.961 | S. cerevisiae deletion strains, locus YHR030C, strain SLT2, stronger effect = lower value 0.998 | S. cerevisiae deletion strains, locus YHR079C, strain IRE1 (second series), stronger effect = lower value 0.972 | S. cerevisiae deletion strains, locus YHR094C, strain hxt1, stronger effect = lower value 0.989 | S. cerevisiae deletion strains, locus YHR129C, strain ARP1, stronger effect = lower value 1 | S. cerevisiae deletion strains, locus YHR200W, strain rpn10, stronger effect = lower value 1 | S. cerevisiae deletion strains, locus YIL066C, strain RNR3, stronger effect = lower value 0.973 | S. cerevisiae deletion strains, locus YIL073C, strain SPO22, stronger effect = lower value 0.882 | S. cerevisiae deletion strains, locus YIL125W, strain kgd1, stronger effect = lower value 1 | S. cerevisiae deletion strains, locus YIR030C, strain dcg1, stronger effect = lower value 1 | S. cerevisiae deletion strains, locus YJL095W, strain BCK1, stronger effect = lower value 1.01 | S. cerevisiae deletion strains, locus YJL134W, strain LCB3, stronger effect = lower value 1 | S. cerevisiae deletion strains, locus YJL168C, strain set2, stronger effect = lower value 1 | S. cerevisiae deletion strains, locus YJL187C, strain SWE1 (second series), stronger effect = lower value 0.994 | S. cerevisiae deletion strains, locus YJR043C, strain POL32, stronger effect = lower value 0.997 | S. cerevisiae deletion strains, locus YJR075W, strain HOC1, stronger effect = lower value 1.01 | S. cerevisiae deletion strains, locus YKL009W, strain mrt4, stronger effect = lower value 0.988 | S. cerevisiae deletion strains, locus YKL068W, stronger effect = lower value 0.982 | S. cerevisiae deletion strains, locus YKL085W, strain MDH1 (second series), stronger effect = lower value 0.994 | S. cerevisiae deletion strains, locus YKL085W, strain MDH1, stronger effect = lower value 0.994 | S. cerevisiae deletion strains, locus YKL190W, strain CNB1, stronger effect = lower value 0.977 | S. cerevisiae deletion strains, locus YKR001C, strain vps1, stronger effect = lower value 0.974 | S. cerevisiae deletion strains, locus YLR039C, strain RIC1, stronger effect = lower value 0.986 | S. cerevisiae deletion strains, locus YLR058C, strain SHM2, stronger effect = lower value 0.989 | S. cerevisiae deletion strains, locus YLR102C, strain apc9, stronger effect = lower value 0.995 | S. cerevisiae deletion strains, locus YLR262C, strain YPT6, stronger effect = lower value 0.954 | S. cerevisiae deletion strains, locus YLR268W, strain sec22, stronger effect = lower value 1.03 | S. cerevisiae deletion strains, locus YLR330W, strain CHS5, stronger effect = lower value 0.995 | S. cerevisiae deletion strains, locus YLR342W, strain FKS1 (second series), stronger effect = lower value 0.996 | S. cerevisiae deletion strains, locus YLR371W, strain rom2, stronger effect = lower value 0.983 | S. cerevisiae deletion strains, locus YLR418C, strain cdc73, stronger effect = lower value 1.01 | S. cerevisiae deletion strains, locus YML016C, strain PPZ1, stronger effect = lower value 1 | S. cerevisiae deletion strains, locus YML032C, strain rad52, stronger effect = lower value 0.986 | S. cerevisiae deletion strains, locus YML124C, strain tub3, stronger effect = lower value 1 | S. cerevisiae deletion strains, locus YMR078C, strain ctf18, stronger effect = lower value 1 | S. cerevisiae deletion strains, locus YMR223W, strain ubp8, stronger effect = lower value 0.99 | S. cerevisiae deletion strains, locus YMR263W, strain SAP30, stronger effect = lower value 0.982 | S. cerevisiae deletion strains, locus YMR307W, strain GAS1, stronger effect = lower value 0.924 | S. cerevisiae deletion strains, locus YNL067W, strain RPL9B, stronger effect = lower value 0.99 | S. cerevisiae deletion strains, locus YNL128W, strain TEP1, stronger effect = lower value 1 | S. cerevisiae deletion strains, locus YNL153C, strain GIM3, stronger effect = lower value 0.989 | S. cerevisiae deletion strains, locus YNL233W, strain BNI4, stronger effect = lower value 1 | S. cerevisiae deletion strains, locus YNL250W, strain rad50, stronger effect = lower value 0.985 | S. cerevisiae deletion strains, locus YNL271C, strain bni1, stronger effect = lower value 1 | S. cerevisiae deletion strains, locus YNL298W, strain CLA4, stronger effect = lower value 1.01 | S. cerevisiae deletion strains, locus YNL307C, strain MCK1, stronger effect = lower value 0.995 | S. cerevisiae deletion strains, locus YNL322C, strain KRE1, stronger effect = lower value 0.992 | S. cerevisiae deletion strains, locus YNR052C, strain pop2, stronger effect = lower value 0.999 | S. cerevisiae deletion strains, locus YOL006C, strain TOP1, stronger effect = lower value 0.937 | S. cerevisiae deletion strains, locus YOL012C, strain htz1 1.25 | S. cerevisiae deletion strains, locus YOL147C, strain pex11, stronger effect = lower value 0.995 | S. cerevisiae deletion strains, locus YOR061W, strain CKA2, stronger effect = lower value 0.996 | S. cerevisiae deletion strains, locus YOR069W, strain VPS5, stronger effect = lower value 0.998 | S. cerevisiae deletion strains, locus YOR136W, strain idh2, stronger effect = lower value 1 | S. cerevisiae deletion strains, locus YOR144C, strain elg1, stronger effect = lower value 0.994 | S. cerevisiae deletion strains, locus YOR184W, strain ser1, stronger effect = lower value 0.976 | S. cerevisiae deletion strains, locus YOR316C, strain cot1, stronger effect = lower value 1 | S. cerevisiae deletion strains, locus YPL055C, strain LGE1, stronger effect = lower value 0.908 | S. cerevisiae deletion strains, locus YPL241C, strain CIN2, stronger effect = lower value 0.987 | S. cerevisiae deletion strains, locus YPR119W, strain clb2, stronger effect = lower value 1 | S. cerevisiae deletion strains, locus YPR141C, strain kar3, stronger effect = lower value 0.998 | S. cerevisiae deletion strains, locus YPR163C, strain tif3, stronger effect = lower value 0.999 | S. cerevisiae deletion strains, locus YPR167C, strain met16, stronger effect = lower value 1 | S. cerevisiae deletion strains, strain wtn01, stronger effect = lower value 0.999 | S. cerevisiae strains, strain wild type, stronger effect = lower value 0.996
